The target of this test is Short transient receptor potential channel 4 (Mus musculus) (UniProt Q9QUQ5). Put plainly: TRPC4 inhibitor concentration-response, dose response, cell-based, HEK293 TRPC4/mu-opioid, DAMGO stimulus, Fluo-4 (AID 492994).

Consider two compounds from PubChem BioAssay AID492994 (Johns Hopkins Ion Channel Center, 2010).

Entries with a potency or affinity are not part of this list. Active and inactive are the calls of the source.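 How the source made its calls: active means TRPC4 ion channel inhibited over 30% at some tested dose, with a fitted dose response curve; inactive means no inhibition or no dose response curve.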

Short transient receptor potential channel 4 (Mus musculus), sequence (Q9QUQ5 whole entry, looked up): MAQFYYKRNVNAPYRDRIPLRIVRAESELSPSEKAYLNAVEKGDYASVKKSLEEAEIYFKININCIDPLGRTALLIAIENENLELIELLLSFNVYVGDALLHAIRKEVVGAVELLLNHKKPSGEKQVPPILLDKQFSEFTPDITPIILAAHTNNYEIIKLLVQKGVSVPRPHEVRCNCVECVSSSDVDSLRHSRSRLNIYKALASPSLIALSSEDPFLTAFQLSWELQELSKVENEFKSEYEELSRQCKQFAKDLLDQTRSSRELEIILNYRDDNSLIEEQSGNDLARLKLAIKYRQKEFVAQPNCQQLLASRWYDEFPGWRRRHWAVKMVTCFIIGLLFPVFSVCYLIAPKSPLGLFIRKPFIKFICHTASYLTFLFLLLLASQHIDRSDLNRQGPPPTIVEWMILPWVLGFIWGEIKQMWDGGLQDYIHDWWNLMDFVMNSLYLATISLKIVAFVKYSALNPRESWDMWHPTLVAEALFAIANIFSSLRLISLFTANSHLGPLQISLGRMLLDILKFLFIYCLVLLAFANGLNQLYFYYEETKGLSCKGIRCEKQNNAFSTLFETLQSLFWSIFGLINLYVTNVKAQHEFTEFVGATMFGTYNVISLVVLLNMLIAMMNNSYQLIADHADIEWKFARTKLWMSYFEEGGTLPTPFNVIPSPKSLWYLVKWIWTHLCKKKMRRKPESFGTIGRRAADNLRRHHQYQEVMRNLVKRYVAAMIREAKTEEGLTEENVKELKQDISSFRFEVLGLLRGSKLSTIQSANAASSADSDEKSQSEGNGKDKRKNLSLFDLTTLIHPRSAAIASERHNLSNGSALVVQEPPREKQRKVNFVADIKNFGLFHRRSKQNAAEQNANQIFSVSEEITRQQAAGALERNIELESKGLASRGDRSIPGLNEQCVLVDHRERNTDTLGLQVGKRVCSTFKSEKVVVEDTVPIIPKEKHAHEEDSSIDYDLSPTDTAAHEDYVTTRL

Consider `Cc1cc(N2CCNCC2)nc2ccccc12`, for which the compound was called inactive.
In the case of `Cc1cc(N2CCN(C)CC2)nc2ccccc12`, the outcome was inactive.
